In the supplement of paper PMC6555819:

Key:
Test in all cases: PBM binding z-score (relative to random genomic background probes); higher = stronger binding; sequences stand for … in GC…GCGATTGACAGCGTAGAATGAAGG
[1] = test system: FXR:RXRa (NR concentration 270 nM, RXRa partner concentration 90 nM)
Outline: (§1)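 Binding buffer was PBS pH 7.4 with 2% milk, 0.02% Triton X-100, 1 mM DTT, 0.2 mg/mL BSA and 0.4 mg/ml salmon testes DNA. In it, ligand-free nuclear receptor dimers were incubated 1 h on custom Agilent 4×180K protein-binding microarrays carrying double-stranded probes. Antibodies against each partner (one per run) detected binding, and z-scores were calculated against random background probes after regression normalization of scanned fluorescence.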

[2] = test system: LXRa:RXRa (NR concentration 270 nM, RXRa partner concentration 90 nM)
Outline: as §1

[3] = test system: LXRa homodimer (NR concentration 270 nM)
Outline: as §1

[4] = test system: LXRb:RXRa (NR concentration 270 nM, RXRa partner concentration 90 nM)
Outline: as §1

[5] = test system: LXRb homodimer (NR concentration 270 nM)
Outline: as §1

[6] = test system: PPARa:RXRa (NR concentration 270 nM, RXRa partner concentration 90 nM)
Outline: as §1

[7] = test system: PPARg:RXRa (NR concentration 180 nM, RXRa partner concentration 90 nM)
Outline: as §1

[8] = test system: PPARg:RXRa 270nM:90nM, anti-RXR (NR concentration 270 nM, RXRa partner concentration 90 nM)
Outline: as §1

[9] = test system: PPARg:RXRa 30nM:10nM, anti-RXR (NR concentration 30 nM, RXRa partner concentration 10 nM)
Outline: as §1

[10] = test system: PPARg:RXRa 90nM:30nM, anti-RXR (NR concentration 90 nM, RXRa partner concentration 30 nM)
Outline: as §1

Sequence	PBM binding z-score [1]	PBM binding z-score [2]	PBM binding z-score [3]	PBM binding z-score [4]	PBM binding z-score [5]	PBM binding z-score [6]	PBM binding z-score [7]	PBM binding z-score [8]	PBM binding z-score [9]	PBM binding z-score [10]
TCATATAGGTAAATGCTCGGTGAAAGTCCGATCT	1.09	0.864	0.318	0.922	-0.121	1.33	0.611	2.36	3.97	3.11
CTACCAAGGTGAACAAGGTCGTTGTTTACTATTC	1.24	1.22	-0.0325	1.85	-0.465	2.46	0.787	1.29	-0.0619	0.702
TCAGACACGTGAAGGTAACTCAGGTACGCAGTCG	0.454	1.57	-0.182	0.638	-0.58	0.588	0.903	1.81	3.41	2.58
CCGTGTAGGTTATGGGGCATTCAGGCAACGGTGA	0.503	0.731	0.151	0.984	0.31	2.13	2.03	3.57	1.74	3.16
CCAACTGGGCCATTCAGAGGTCATTGATCATATG	3	4.24	6.53	3.67	0.435	3.9	2.89	3.16	0.622	2.16
CCGAGTAGGTTAAGGGGCATTCAGGCAACGGTGA	0.765	0.894	-0.155	1.02	-0.297	3.51	6.06	6.42	4.16	6.65
TATATTAGTTGATTAGGGCAACCGAAACAGCGGA	0.381	0.319	0.79	0.365	1.33	0.535	0.578	0.666	1.02	0.819
ACTCGCAGGCCAAGTTTGGGTCACTCAAACAAAG	0.277	0.222	-0.578	0.571	-0.644	1.39	-0.313	0.179	-0.845	-0.263
CAAACTAGGTCAAGGTCAACGTCGGTTTGTGCCA	6.57	5.33	3.32	4.35	0.922	6.21	9.59	8.11	6.56	8.58
CGTCGAAGTTCAACTAAGGTAACGTAAAGCACGC	4.31	3.83	1.23	2.36	0.375	3.15	1.3	1.98	0.415	1.23
CCTTACGGGTCAATGACAGGTTATAGCATTTGGA	6.33	4.45	1.11	3.68	0.333	5.07	3.44	3.62	1.13	2.5
ATATGTAGGTTACATCCGCGTCATTCAGGCTATG	0.387	1.31	0.198	0.733	0.789	3.15	4.94	3.92	1.86	3.52
TCAGACCGGTGAAGGTAACTCAGGTACGCAGTCG	0.557	1.33	-0.308	0.535	-0.714	0.614	0.21	1.47	3.08	2.23
CAAAGTAGGTCAAAGGTCAAAGTCGAGCCAACCA	8.51	7.21	5.79	7.26	3.36	7.84	14.1	11.4	14.4	13.2
TCTTGTAGATCAATTGAGGTTAAGAAAGTGCGCT	1.19	2.94	0.265	1.56	-0.0639	1.74	-0.433	1.68	2.94	2.2
CCTTACGGGTCACTGACAGGTTCTAGCATTTGGA	4.75	3.1	0.00693	2.9	0.128	4.77	3.89	4.02	1.11	2.83
TCGAGTAGGTTACCAATGGGGCATCCAGCTTTCT	-0.0343	1.12	-0.623	0.546	-1.16	1.27	0.366	1.12	1.25	1.19
TCATATAGGTAAATGCTAGGAGAAAGTCCGATCT	0.665	0.615	0.0582	0.346	0.0208	0.892	0.807	2.25	3.95	3.15
AGAATGAGGTTATTAAGATCAAGGAATTGCGGTC	1.4	1.67	0.35	1.5	0.176	2.85	1.82	2.2	0.602	1.6
ATATGTTGGTTACATCCGGGTCATTCAGGCTATG	1.39	1.84	0.976	2.03	1.13	2.43	1.07	1.17	0.492	0.873
TCATATGGGTAAACAGGTGAAAGTCCGTAAGTTA	0.13	0.314	-0.0837	0.449	-0.731	1.85	2.04	2.98	2.52	2.89
CCTATTAGTTGACCATAAGGGCAACCCAAGCTCG	1.15	0.607	0.597	0.677	0.607	0.81	0.661	0.62	0.211	0.475
ACTATTGGTTGAGACGAGGGCAACCGATAGGTTG	0.496	0.289	-0.00418	0.08	0.0327	0.62	0.556	0.157	0.062	0.367
ACTAGTTGGTCAGATGAGGTCACACACAATTCGG	3.83	3.41	2.89	3.36	0.869	3.74	2.28	2.43	0.846	1.63
